KB-V1 MDR tox – kills drug-selected multidrug resistant KB-V1 cells | actives 3.4% (n = 400,000) | Potency, µM (doses to about 46.1 µM), most hits filed as cytotoxic | AID 1347076 | KB-V1 MDR cells viability, CellTiter-Glo, 72 h; also: % is scaled to controls: 0 for no effect and ±100 for the full control effect; nearly all actives have a fitted effect of over 60% in size
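Compound-treated KB-V1 multidrug-resistant cells, 72 h, 37 degrees C; viability by CellTiter-Glo. Fitted qHTS curves give the values.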
S2 tox – viability counter-screen for ATXN expression inhibitors. S2 cells (HEK-293 line with an ATXN2-luciferase reporter) viability, CellTiter-Fluor protease fluorescence, 24 h. Potency, µM (doses to about 56.7 µM), actives largely listed as cytotoxic. actives 0.49% (n = 400,000); also: nearly all actives have a fitted effect of over 40% in size
HepG2 viability – counter-screen for TGF-b inhibitors: cytotoxicity in HepG2 cells; HepG2 CAGA-GFP viability, ATP luminescence, 18 h; Potency, µM (doses to about 46.1 µM), for inactives: top-dose activity change, negative = cytotoxicity, usual class: cytotoxic; actives 0.76% (n = 410,000)
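CellTiter-Glo luminescence gave cytotoxicity after 18 hours at 37 degrees C. The cells were HepG2 CAGA-GFP in 1% FBS DMEM, stimulated with 500 pg/mL TGF-beta after compound addition. %Activity was normalised to no-cell wells (complete cell-killing) and DMSO (no toxicity), and curves were fitted and classified.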
ATXN2 expr inh – inhibitors of ATXN2 expression; Potency, µM (highest dose often 57 µM), for inactives: top-dose activity change, negative = inhibition, actives largely listed as inhibitors; actives 0.72% (n = 360,000); AID 1745845; HEK-293 ATXN2-luciferase reporter, luminescence, 24 h; also: % is scaled to controls: 0 for no effect and ±100 for the full control effect; nearly all actives have a fitted effect of over 55% in size
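ATXN2-luciferase reporter cells (luciferase flanked by upstream and downstream ATXN2 gene portions) were treated 24 h at 37 °C with compounds at up to 57 uM. SteadyGlo luminescence gave expression; GF-AFC fluorescence gave viability.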
KB-3-1 cytotox – kills parental KB-3-1 adenocarcinoma cells | KB-3-1 viability, CellTiter-Glo ATP luminescence, 72 h | actives 1.4% (n = 400,000) | Potency, µM (series often up to 46.1 µM), hits mostly cytotoxic; also: % is scaled to controls: 0 for no effect and ±100 for the full control effect; nearly all actives have a fitted effect of over 60% in size
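Cells are dispensed, compounds pinned in, plates held at 37 °C for 72 h, then CellTiter-Glo is added and luminescence read after 10 minutes. Cell line: parental KB-3-1 in phenol-red-free DMEM, 10% FBS.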
TGFb SMAD3 inh – inhibitors of TGF-b signaling. actives 1.2% (n = 410,000). AID 588855. HepG2 CAGA-GFP TGF-b/SMAD3 reporter, GFP fluorescence, 18 h; TGF-beta stimulated, 500 pg/mL final. Potency, µM (series often up to 46.1 µM), without a hit: at the top dose activity, negative = inhibition, most hits filed as inhibitors; also: % is scaled to controls: 0 for no effect and ±100 for the full control effect; nearly all actives have a fitted effect of over 65% in size
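Read-out: total well GFP (ex488/em500-530) summed from mean per-cell fluorescence. Cells: HEPG2 CAGA-GFP, 1% FBS DMEM, 18 h at 37 degrees C with 500 pg/mL final TGF-beta. Unstimulated wells served as the full-inhibition control; stimulated DMSO wells = 0%.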
* = called active by the depositor; i = inactive; ? = inconclusive; · = no result given; [ ] = another dose, or the depositor's remark. An excerpt weighted towards active compounds, which were near 5.9% of everything screened. Calls follow the shape of the dose curve; as a rule, active = well fitted curve in the direction sought with a large enough effect; inconclusive = small, poorly fitted or top-dose-only effect, or another doubt; inactive = no such curve, though single readings can be large; an effect the other way counts as inactive or inconclusive. Potency is read from the fitted curve at half-maximal effect.

SMILES	KB-V1 MDR tox	S2 tox	HepG2 viability	ATXN2 expr inh	KB-3-1 cytotox	TGFb SMAD3 inh
CCC(=O)Nc1nc2ccccc2n1CCN1CCOCC1	?	?	-3.1%	9.0%	?	-11.8%
O=C(CCCCCn1c(=O)[nH]c2ccccc2c1=O)NCc1ccccc1	i	·	2.4%	·	i	-4.3%
Cc1cc(N2CCN(C)CC2)nc2ccc(NC(=O)Nc3ccc(Cl)cc3)cc12	i	i	-16.4%	13.0%	i	35.5%
COc1cc2c(cc1OC)C(c1ccc3c(c1)OCO3)C1=C(CC(C)(C)CC1=O)N2 (stereo not drawn)	0.731µM*	?	3.5%	7.0%	i	-0.9%
Oc1ccc(Cl)cc1C1C=C(c2ccc3c(c2)OCO3)NC(c2ccc(Cl)cc2)N1 (stereo not drawn)	i	·	-60.8%	·	i	?
CCN(c1ccccc1)S(=O)(=O)c1ccc(C(=O)NC2CCN(Cc3ccccc3)CC2)cc1	?	?	-32.6%	?	16.4µM*	?
Cc1ccc(-n2c(=O)[nH]c3cc(C(=O)NCc4ccccc4)ccc3c2=O)cc1	?	i	2.0%	22.9%	i	-2.4%
COc1cccc(C(C)(O)c2nc(-c3cc4ccccc4o3)cs2)c1 (stereo not drawn)	?	i	-80.0%	4.5%	i	8.91µM*
N=C1N(c2ccccc2)C(=S)C(=Nc2ccccc2)N1c1ccccc1	i	i	19.7%	34.4%	i	1.58µM*
Cc1ccc(CNC(=O)c2cnc3c(-c4ccc(F)cc4)c(C)nn3c2C)o1	i	·	1.8%	·	?	-2.3%
COc1cc(/C=C/C(=O)N2CCC=CC2=O)cc(OC)c1OC	?	10µM*	-89.9%	10µM*	?	?
Cc1cccc(C)c1OCC(=O)Nc1ccc2c(c1)OCCO2	?	i	-5.2%	18.4%	23.1µM*	5.8%
COc1ccccc1N1CCN(c2ccnc3cc(Cl)ccc23)CC1	?	?	8.3%	11.2µM*	6.51µM*	-1.9%
CN1C2CCC1/C(=C\c1ccc(F)cc1)C(=O)/C2=C/c1ccc(F)cc1	23.1µM*	i	-55.5%	-21.4%	?	-8.0%
Cc1noc(C)c1COC(=O)c1cc(=O)[nH]c2ccccc12	5.8µM*	i	13.3%	5.3%	?	17.0%
O=C(N/N=C/c1c(O)ccc2ccccc12)c1cccnc1	?	?	1.7%	?	?	5.0%
CCOc1ccc(N(C)S(=O)(=O)c2c(C(=O)N3CCC(C)CC3)c(C)n(C)c2C)cc1	·	·	7.5%	·	·	14.0%
CCCCOc1ccc(C2c3c(oc4ccccc4c3=O)C(=O)N2c2nc(C)c(C(=O)OCC)s2)cc1OC (stereo not drawn)	i	i	5.3%	4.1%	?	-1.0%
CCn1c(=O)cc(SCC(=O)NCc2ccc(Cl)cc2)c2ccccc21	i	i	2.6%	-15.8%	i	-1.3%
CC1CCc2nc(NC(=O)Cc3ccc(Cl)cc3)sc2C1 (stereo not drawn)	i	i	-47.1%	16.4%	i	15.8µM*
CC(=O)c1c(C)[nH]c(C(=O)OCC(=O)Nc2ccc3c(c2)OCCO3)c1C	20.6µM*	i	-28.2%	-7.5%	?	-7.4%
O=C(Nc1nc2ccccc2n1CCOc1ccccc1Cl)c1ccccc1	i	i	-10.7%	44.4%	i	-2.3%
COc1ccc(NC(=O)CSc2oc(-c3ccco3)nc2S(=O)(=O)c2ccccc2)c(OC)c1	i	i	-2.7%	-11.6%	i	0.4%
CCC(=O)N(CCC1(C(C)C)CCOC(C)(C)C1)Cc1ccco1 (stereo not drawn)	i	i	3.0%	-0.7%	i	-1.8%
CCOc1ccccc1NC(=O)Cn1c(=O)n(Cc2nc(C)no2)c(=O)c2ccccc21	i	·	-20.1%	·	i	-14.9%
SMILES	KB-V1 MDR tox	S2 tox	HepG2 viability	ATXN2 expr inh	KB-3-1 cytotox	TGFb SMAD3 inh
COCCCN1C(=O)C(CC(=O)NCc2cccc3ccccc23)CC(C(=O)N2CCCCCC2)=C1C (stereo not drawn)	10.5µM*	·	·	·	·	·
COc1ccc(Nc2nc(C)nc3sc4c(c23)CCC4)cc1O	5.8µM*	?	-2.6%	-3.2%	?	-0.2%
O=C(CSc1nnc(SCc2ccccc2)s1)N/N=C/c1c(Cl)cccc1Cl	?	i	2.2%	2.3%	i	-9.3%
O=C(O)c1cccc(-c2nnn(Cc3ccccc3)n2)c1	i	i	-7.0%	-23.7%	i	-1.3%
Cc1ccc(-c2nc3ccccc3o2)cc1NC(=S)NC(=O)c1cc2ccccc2o1	i	i	-2.6%	16.7%	8.2µM*	-11.8%
Cc1cccn2c(=O)c3cc(C(=O)NC4CCCCC4)c(=N)n(CCN4CCOCC4)c3nc12	i	i	10.4%	-19.8%	i	8.7%
COc1cccc(-c2nn(C)c3sc(C(=O)N4CCN(c5cccc(C(F)(F)F)c5)CC4)cc23)c1	i	?	-3.3%	-9.7%	i	-15.0%
O=S(=O)(c1ccc2nc(SCc3cccc(Cl)c3)[nH]c2c1)N1CCOCC1	·	i	·	-12.8%	·	0.0%
CN(C)c1c(Cl)cc(/C=C2\C=Cc3ccccc32)cc1Cl	i	·	-29.8%	·	i	-2.6%
Cn1c(Oc2ccc(F)cc2)nc2c1c(=O)n(Cc1ccccc1Cl)c(=O)n2C	10.3µM*	i	-2.6%	-2.3%	?	-5.0%
Cc1ccc(Cl)cc1N1CCN(C(=O)c2c(C)oc3ncnc(N4CCCCC4)c23)CC1	i	?	-66.0%	28.2µM*	i	?
Cc1cc(NC(=O)CSc2nc3cc(Cl)ccc3o2)no1	i	i	-10.7%	-4.4%	?	1.3%
CN1CCN(N)CC1	·	i	·	-4.0%	·	·
Cc1nc(-c2ccc(S(=O)(=O)Nc3ccc(C)c(N(C)C)c3)cc2)co1	?	i	-23.0%	-10.0%	18.4µM*	-3.9%
Cc1[nH]c2ccc(C(=O)OC(C)C(=O)NCc3ccccc3)cc2c1C (stereo not drawn)	16.4µM*	?	-24.8%	-16.3%	16.4µM*	-1.9%
Cc1cc(C(=O)CCl)c(C)n1-c1cccc(S(=O)(=O)N2CCOCC2)c1	16.4µM*	·	-108.8%	-18.4%[11.3 µM]	i	?
COc1ccccc1CNC(=O)C1CCCN(c2nn3cc(-c4ccc(F)cc4)nc3s2)C1 (stereo not drawn)	i	·	7.4%	·	i	0.0%
O=C(O)c1cccc(-c2nnn(Cc3ccccc3Cl)n2)c1	i	i	5.0%	11.2µM*	i	3.6%

From PubChem BioAssay
